# Laboratory results: the supplement of paper PMC8728848
# This is one part of a sample in which the strongest signals are shown more often than they occur.
# B1: GS13846A-bth-444-19-444 (Bacteroides thetaiotaomicron) (protein)
# chain: SCENEFDVSDKADSLISVTVNTLNNQAAYNVGETAQAELWIQRGGLKDASGKVQFVVDPLLLDSLNQEDKTNYELLPENCYEMTNTEFTVDKNELCGYITYHPEKILALSAYNETKYVLPLRLISNDLAINPARNTSFLAFTILEPIVHISNAGVYNINPDLTSTMDIQIGVPFTNKWDILCNLTEDLSLIDEYNQINKVNFTLLPENAYTAPESVTLQEGVSQITASYQLKNNLVPGNYILPIKIGSITASQGGVPNNSLVIDEESNVLFCIVKEGNKINKSGWEVIECSSEHAGNEATYMIDDNESTYWHCKFKNEAGSSVPPFHFIIDMKKEITIAQIDLLNRGDGAANNIKWVEFYASNNNSEWDKIGAGDFNDEGTRATFRYYVKSTKARYLKLIIPEGYGNNCPPAAIRELTVYGLEGNN
# Experiments:
# Test in all cases: glycan array binding signal (z-score within array); higher = stronger binding
# Details in all cases: glycan notation: IUPAC condensed, linker removed
# [1] = target: Fuc(a1-2)Gal(b1-3)GalNAc
# Outline: (§1)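 Glycan array data were curated from 3228 arrays in the Consortium for Functional Glycomics database and kept only where the protein sequence was available. Glycan names were converted to IUPAC-condensed notation, and columns mapping to the same glycan were averaged. The binding signal is a within-array Z-score, averaged across arrays of the same protein sequence at different concentrations or buffers and across linkers. Negative Z-scores can be read as non-binding.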
# [2] = target: Fuc(a1-2)Gal(b1-3)GlcNAc(b1-3)[Fuc(a1-2)Gal(b1-3)GlcNAc(b1-6)]GalNAc
# Outline: as §1
# [3] = target: Fuc(a1-2)Gal(b1-3)[Fuc(a1-4)]GlcNAc(b1-2)Man(a1-3)[Fuc(a1-2)Gal(b1-3)[Fuc(a1-4)]GlcNAc(b1-2)Man(a1-3)]Man(b1-4)GlcNAc(b1-4)GlcNAc
# Outline: as §1
# [4] = target: Fuc(a1-2)Gal(b1-4)Glc
# Outline: as §1
# [5] = target: Fuc(a1-2)Gal(b1-4)GlcNAc(b1-2)Man(a1-3)[Fuc(a1-2)Gal(b1-4)GlcNAc(b1-2)Man(a1-6)]Man(b1-4)GlcNAc(b1-4)GlcNAc
# Outline: as §1
# [6] = target: Fuc(a1-2)Gal(b1-4)GlcNAc(b1-2)[Fuc(a1-2)Gal(b1-4)GlcNAc(b1-4)]Man(a1-3)[Fuc(a1-2)Gal(b1-4)GlcNAc(b1-2)Man(a1-6)]Man(b1-4)GlcNAc(b1-4)GlcNAc
# Outline: as §1
# [7] = target: Fuc(a1-2)Gal(b1-4)GlcNAc(b1-3)[Fuc(a1-3)[Gal(b1-4)]GlcNAc(b1-6)]Gal(b1-4)Glc
# Outline: as §1
# [8] = target: Fuc(a1-2)Gal(b1-4)[Fuc(a1-3)]GlcNAc(b1-2)[Fuc(a1-2)Gal(b1-4)[Fuc(a1-3)]GlcNAc(b1-4)]Man(a1-3)[Fuc(a1-2)Gal(b1-4)[Fuc(a1-3)]GlcNAc(b1-2)Man(a1-6)]Man(b1-4)GlcNAc(b1-4)GlcNAc
# Outline: as §1
# [9] = target: Fuc(a1-2)Gal6S(b1-4)Glc
# Outline: as §1
# [10] = target: Fuc(a1-2)[Gal(a1-3)]Gal(b1-3)GlcNAc(b1-2)Man(a1-3)[Fuc(a1-2)[Gal(a1-3)]Gal(b1-3)GlcNAc(b1-2)Man(a1-6)]Man(b1-4)GlcNAc(b1-4)GlcNAc
# Outline: as §1
# [11] = target: Gal(a1-3)[Gal(a1-4)]Gal(b1-4)GlcNAc
# Outline: as §1
# [12] = target: Gal(a1-4)Gal(b1-4)GlcNAc(b1-3)Gal(b1-4)Glc
# Outline: as §1
# [13] = target: Gal(b1-3)GlcNAc(b1-2)Man(a1-3)[Gal(b1-3)GlcNAc(b1-2)Man(a1-6)]Man(b1-4)GlcNAc(b1-4)GlcNAc
# Outline: as §1
# [14] = target: Gal(b1-3)GlcNAc(b1-2)Man(a1-3)[Gal(b1-3)GlcNAc(b1-2)Man(a1-6)]Man(b1-4)GlcNAc(b1-4)[Fuc(a1-6)]GlcNAc
# Outline: as §1
# [15] = target: Gal(b1-3)GlcNAc(b1-2)[Gal(b1-3)GlcNAc(b1-6)]Man(a1-6)[Gal(b1-3)GlcNAc(b1-2)Man(a1-3)]Man(b1-4)GlcNAc(b1-4)GlcNAc
# Outline: as §1
# [16] = target: Gal(b1-3)GlcNAc(b1-3)Gal(b1-4)[Fuc(a1-3)]GlcNAc
# Outline: as §1
# [17] = target: Gal(b1-4)GlcNAc(b1-2)Man(a1-3)[GlcNAc(b1-4)][Gal(b1-4)GlcNAc(b1-2)Man(a1-6)]Man(b1-4)GlcNAc(b1-4)GlcNAc
# Outline: as §1
# [18] = target: Gal(b1-4)GlcNAc(b1-2)Man(a1-6)Man(b1-4)GlcNAc(b1-4)GlcNAc
# Outline: as §1
# [19] = target: Gal(b1-4)GlcNAc(b1-3)Gal(b1-4)GlcNAc(b1-3)Gal(b1-4)GlcNAc(b1-3)Gal(b1-4)GlcNAc(b1-2)Man(a1-3)[Gal(b1-4)GlcNAc(b1-3)Gal(b1-4)GlcNAc(b1-3)Gal(b1-4)GlcNAc(b1-3)Gal(b1-4)GlcNAc(b1-2)Man(a1-6)]Man(b1-4)GlcNAc(b1-4)[Fuc(a1-6)]GlcNAc
# Outline: as §1
# [20] = target: Gal(b1-4)GlcNAc(b1-3)Gal(b1-4)GlcNAc(b1-6)[Gal(b1-3)]GalNAc
# Outline: as §1
# [21] = target: Gal(b1-6)Gal
# Outline: as §1
# [22] = target: Gal3S6S(b1-4)GlcNAc
# Outline: as §1
# [23] = target: Gal3S6S(b1-4)GlcNAc6S
# Outline: as §1
# [24] = target: Gal6S(b1-3)GlcNAc
# Outline: as §1
# [25] = target: Gal6S(b1-3)GlcNAc6S
# Outline: as §1
# [26] = target: Gal6S(b1-4)Glc
# Outline: as §1
# [27] = target: Gal6S(b1-4)Glc6S
# Outline: as §1
# [28] = target: Gal6S(b1-4)GlcNAc
# Outline: as §1
# [29] = target: Gal6S(b1-4)GlcNAc6S
# Outline: as §1
# [30] = target: GalNAc(a1-3)GalNAc(b1-3)Gal(a1-4)Gal(b1-4)GlcNAc
# Outline: as §1
# [31] = target: GalNAc(b1-4)Gal(b1-4)Glc
# Outline: as §1
# [32] = target: GalNAc6S(b1-4)GlcNAc
# Outline: as §1
# [33] = target: Glc(b1-4)Glc
# Outline: as §1
# [34] = target: GlcA3S(b1-3)Gal(b1-4)GlcNAc(b1-2)Man
# Outline: as §1
# [35] = target: GlcA3S(b1-3)Gal(b1-4)GlcNAc(b1-3)Gal(b1-4)Glc
# Outline: as §1
# [36] = target: GlcNAc(a1-3)Gal(b1-4)GlcNAc
# Outline: as §1
# [37] = target: GlcNAc(a1-6)Gal(b1-4)GlcNAc
# Outline: as §1
# [38] = target: GlcNAc(b1-3)Gal(b1-4)GlcNAc(b1-3)Gal(b1-4)GlcNAc(b1-2)Man(a1-3)[GlcNAc(b1-3)Gal(b1-4)GlcNAc(b1-3)Gal(b1-4)GlcNAc(b1-2)Man(a1-6)]Man(b1-4)GlcNAc(b1-4)[Fuc(a1-6)]GlcNAc
# Outline: as §1
# [39] = target: GlcNAc(b1-4)Gal(b1-4)GlcNAc
# Outline: as §1
# [40] = target: Neu5Ac(a2-3)Gal(b1-4)GlcNAc(b1-2)Man(a1-3)[Neu5Ac(a2-3)Gal(b1-4)GlcNAc(b1-2)Man(a1-6)]Man(b1-4)GlcNAc(b1-4)[Fuc(a1-6)]GlcNAc
# Outline: as §1
# [41] = target: Neu5Ac(a2-3)Gal(b1-4)GlcNAc(b1-3)Gal(b1-4)GlcNAc(b1-3)Gal(b1-4)GlcNAc
# Outline: as §1
# [42] = target: Neu5Ac(a2-3)Gal(b1-4)GlcNAc(b1-3)Gal(b1-4)GlcNAc(b1-3)Gal(b1-4)GlcNAc(b1-2)Man(a1-3)[Neu5Ac(a2-3)Gal(b1-4)GlcNAc(b1-3)Gal(b1-4)GlcNAc(b1-3)Gal(b1-4)GlcNAc(b1-2)Man(a1-6)]GalNAc
# Outline: as §1
# [43] = target: Neu5Ac(a2-3)Gal(b1-4)GlcNAc(b1-3)Gal(b1-4)GlcNAc(b1-3)[Neu5Ac(a2-3)Gal(b1-4)GlcNAc(b1-3)Gal(b1-4)GlcNAc(b1-6)]GalNAc
# Outline: as §1
# [44] = target: Neu5Ac(a2-3)Gal(b1-4)[Fuc(a1-3)]GlcNAc(b1-3)Gal(b1-4)GlcNAc
# Outline: as §1
# [45] = target: Neu5Ac(a2-3)Gal6S(b1-4)GlcNAc
# Outline: as §1
# [46] = target: Neu5Ac(a2-6)Gal(b1-4)GlcNAc(b1-2)Man(a1-3)Man(b1-4)GlcNAc(b1-4)GlcNAc
# Outline: as §1
# [47] = target: Neu5Ac(a2-6)Gal(b1-4)GlcNAc(b1-2)Man(a1-6)[Gal(b1-4)GlcNAc(b1-2)Man(a1-3)]Man(b1-4)GlcNAc(b1-4)GlcNAc
# Outline: as §1
# [48] = target: Neu5Ac(a2-6)Gal(b1-4)GlcNAc(b1-6)[Gal(b1-3)]GalNAc
# Outline: as §1
# [49] = target: Neu5Ac(a2-6)GlcNAc(b1-4)GlcNAc
# Outline: as §1
# [50] = target: Neu5Gc(a2-8)Neu5Gc(a2-6)Gal(b1-4)GlcNAc
# Outline: as §1
binder,measurement,setting,value
B1,glycan array binding signal (z-score),[1],-0.247
same,glycan array binding signal (z-score),[2],-0.101
same,glycan array binding signal (z-score),[3],-0.423
same,glycan array binding signal (z-score),[4],-0.176
same,glycan array binding signal (z-score),[5],0.384
same,glycan array binding signal (z-score),[6],-0.079
same,glycan array binding signal (z-score),[7],0.069
same,glycan array binding signal (z-score),[8],-0.407
same,glycan array binding signal (z-score),[9],-0.234
same,glycan array binding signal (z-score),[10],-0.305
same,glycan array binding signal (z-score),[11],2.7
same,glycan array binding signal (z-score),[12],-0.018
same,glycan array binding signal (z-score),[13],0.242
same,glycan array binding signal (z-score),[14],3.4
same,glycan array binding signal (z-score),[15],-0.163
same,glycan array binding signal (z-score),[16],0.028
same,glycan array binding signal (z-score),[17],-0.238
same,glycan array binding signal (z-score),[18],-0.133
same,glycan array binding signal (z-score),[19],0.486
same,glycan array binding signal (z-score),[20],-0.308
same,glycan array binding signal (z-score),[21],-0.188
same,glycan array binding signal (z-score),[22],6.47
same,glycan array binding signal (z-score),[23],6.71
same,glycan array binding signal (z-score),[24],7.3
same,glycan array binding signal (z-score),[25],6.28
same,glycan array binding signal (z-score),[26],3.68
same,glycan array binding signal (z-score),[27],12.7
same,glycan array binding signal (z-score),[28],4.8
same,glycan array binding signal (z-score),[29],8.87
same,glycan array binding signal (z-score),[30],-0.175
same,glycan array binding signal (z-score),[31],0
same,glycan array binding signal (z-score),[32],5.49
same,glycan array binding signal (z-score),[33],-0.32
same,glycan array binding signal (z-score),[34],-0.266
same,glycan array binding signal (z-score),[35],-0.082
same,glycan array binding signal (z-score),[36],-0.214
same,glycan array binding signal (z-score),[37],-0.052
same,glycan array binding signal (z-score),[38],0.103
same,glycan array binding signal (z-score),[39],-0.193
same,glycan array binding signal (z-score),[40],-0.407
same,glycan array binding signal (z-score),[41],0.067
same,glycan array binding signal (z-score),[42],-0.089
same,glycan array binding signal (z-score),[43],-0.336
same,glycan array binding signal (z-score),[44],-0.205
same,glycan array binding signal (z-score),[45],-0.129
same,glycan array binding signal (z-score),[46],-0.287
same,glycan array binding signal (z-score),[47],-0.298
same,glycan array binding signal (z-score),[48],1.86
same,glycan array binding signal (z-score),[49],0.027
same,glycan array binding signal (z-score),[50],-0.262
